Laboratory results: PubChem BioAssay (EPA / NIEHS)
Activity calls are given as the source filed them. The calls were made as follows: active = hit-call score of the fitted dose curve at least 0.9, where 1 is the maximum; inactive = score below 0.9.

What was measured:
[1] = read-out: Interleukin-8 (IL8), CXCL8 (gene 3576); assay: BSK_BF4T_IL8: BioMAP Diversity Plus: BF4T Assay for Interleukin-8 (IL8) Biomarker Activity (AID 2284263); conditions: primary human bronchial epithelial cells with fibroblasts
Method in brief: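 Human bronchial epithelial cells with dermal fibroblasts co-culture; IL-8 measured by ELISA 24 hours after dosing, fitted vs DMSO. Cytotoxicity tracked in parallel cultures by SRB total-protein staining.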

[2] = read-out: Interleukin-1 alpha (IL1a), IL1A (gene 3552); assay: BSK_BF4T_IL1a: BioMAP Diversity Plus: BF4T Assay for Interleukin-1 alpha (IL1a) Biomarker Activity (AID 2284264); conditions: primary human bronchial epithelial cells with fibroblasts
Method in brief: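 Human bronchial epithelial cells co-cultured with dermal fibroblasts, dosed and read at 24 h. Secreted/surface IL-1α quantified by ELISA; gain-of-signal fitted relative to DMSO baseline. Parallel SRB total-protein staining tracked cytotoxicity.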

Decorin, DCN (gene 1634) = assay: BSK_MyoF_Decorin: BioMAP Diversity Plus: MyoF Assay for Decorin Biomarker Activity (AID 2284265); conditions: primary human lung fibroblasts
Method in brief: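 ELISA readout of decorin, 24 h post-dosing; primary human lung fibroblast (MyoF) culture; gain-of-signal fit vs DMSO baseline.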

KRT18 (gene 3875) [3] = assay: BSK_BF4T_Keratin818: BioMAP Diversity Plus: BF4T Assay for Keratin 818 Biomarker Activity (AID 2284266); conditions: primary human bronchial epithelial cells with fibroblasts
Method in brief: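 Co-culture of human bronchial epithelial cells and dermal fibroblasts, chemical exposure 24 h. Keratin 8/18 measured by ELISA; positive-direction fit vs DMSO. SRB total protein run in parallel cultures for cytotoxicity.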

[4] = read-out: Matrix Metallopeptidase 1 (MMP1), MMP1 (gene 4312); assay: BSK_MyoF_MMP1: BioMAP Diversity Plus: MyoF Assay for Matrix Metallopeptidase 1 (MMP1) Biomarker Activity (AID 2284268); conditions: primary human lung fibroblasts
Method in brief: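 Cells: human lung fibroblasts. Exposure: 24 h chemical dosing. Detection: ELISA for MMP1. Analysis: upward fitting against DMSO negative control.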

[5] = read-out: TIMP metallopeptidase inhibitor 1 (TIMP1), TIMP1 (gene 7076); assay: BSK_MyoF_TIMP1: BioMAP Diversity Plus: MyoF Assay for TIMP metallopeptidase inhibitor 1 (TIMP1) Biomarker Activity (AID 2284269); conditions: primary human lung fibroblasts
Method in brief: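 TIMP-1 levels were determined by ELISA in human lung fibroblasts treated for 24 h. DMSO served as negative control and baseline for upward curve fitting.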

[6] = read-out: Matrix Metallopeptidase 3 (MMP3), MMP3 (gene 4314); assay: BSK_BF4T_MMP3: BioMAP Diversity Plus: BF4T Assay for Matrix Metallopeptidase 3 (MMP3) Biomarker Activity (AID 2284271); conditions: primary human bronchial epithelial cells with fibroblasts
Method in brief: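 Co-culture of human bronchial epithelial cells and dermal fibroblasts dosed 24 h; MMP-3 measured by ELISA, positive-direction fit versus DMSO. Cytotoxicity tracked by SRB total-protein staining (560 nm) in parallel cultures.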

[7] = read-out: Tissue plasminogen activator (tPA), PLAT (gene 5327); assay: BSK_BF4T_tPA: BioMAP Diversity Plus: BF4T Assay for Tissue plasminogen activator (tPA) Biomarker Activity (AID 2284272); conditions: primary human bronchial epithelial cells with fibroblasts
Method in brief: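 tPA level quantified by ELISA at 24 h post-treatment in bronchial epithelial/dermal fibroblast co-cultures, gain of signal scored against DMSO baseline. Parallel cultures stained with 0.1% SRB (560 nm) to flag overt cytotoxicity.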

[8] = read-out: Matrix Metallopeptidase 9 (MMP9), MMP9 (gene 4318); assay: BSK_BF4T_MMP9: BioMAP Diversity Plus: BF4T Assay for Matrix Metallopeptidase 9 (MMP9) Biomarker Activity (AID 2284276); conditions: primary human bronchial epithelial cells with fibroblasts
Method in brief: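 Co-culture of human bronchial epithelial cells and dermal fibroblasts dosed for 24 h; MMP-9 quantified by ELISA and fitted upward versus DMSO. Cytotoxicity monitored in parallel cultures by SRB total-protein staining at the biomarker time point.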

[9] = read-out: Interleukin-8 (IL8), CXCL8 (gene 3576); assay: BSK_IMphg_IL8: BioMAP Diversity Plus: IMphg Assay for Interleukin-8 (IL8) Biomarker Activity (AID 2284277); conditions: primary human endothelial cells with macrophages
Method in brief: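 Co-culture of human venular endothelial cells and macrophages exposed to chemicals for 24 h; IL-8 quantified by ELISA and compared against the DMSO baseline, with SRB total-protein staining in parallel cultures for cytotoxicity.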

[10] = read-out: Intercellular Adhesion Molecule 1 (ICAM1), ICAM1 (gene 3383); assay: BSK_BE3C_ICAM1: BioMAP Diversity Plus: BE3C Assay for Intercellular Adhesion Molecule 1 (ICAM1) Biomarker Activity (AID 2284278); conditions: primary human bronchial epithelial cells;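 also: cell-surface ICAM-1 protein level quantified by ELISA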
Method in brief: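 Measured by ELISA: ICAM-1 expressed by primary human bronchial epithelial cells 24 h after compound treatment, with upward-direction fitting versus DMSO vehicle.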

[11] = read-out: Interferon-inducible T-cell alpha chemoattractant (ITAC), CXCL11 (gene 6373); assay: BSK_BE3C_ITAC: BioMAP Diversity Plus: BE3C Assay for Interferon-inducible T-cell alpha chemoattractant (ITAC) Biomarker Activity (AID 2284279); conditions: primary human bronchial epithelial cells
Method in brief: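 The assay measures I-TAC levels by ELISA in human primary bronchial epithelial cell cultures 24 hours after chemical treatment. Values reflect signal increase over the DMSO baseline.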

[12] = read-out: Interleukin-8 (IL8), CXCL8 (gene 3576); assay: BSK_BE3C_IL8: BioMAP Diversity Plus: BE3C Assay for Interleukin-8 (IL8) Biomarker Activity (AID 2284280); conditions: primary human bronchial epithelial cells
Method in brief: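 IL-8 signal gain, normalised to DMSO vehicle, was scored after a 24 h chemical exposure of primary human bronchial epithelial cells, with detection by ELISA.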

[13] = read-out: Epidermal growth factor receptor (EGFR), EGFR (gene 1956); assay: BSK_BE3C_EGFR: BioMAP Diversity Plus: BE3C Assay for Epidermal growth factor receptor (EGFR) Biomarker Activity (AID 2284281); conditions: primary human bronchial epithelial cells
Method in brief: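 Compound is added to human bronchial epithelial cells, cells incubate 24 h, then EGFR is detected by ELISA. Values reflect positive-direction fitting relative to DMSO.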

KRT18 (gene 3875) [14] = assay: BSK_BE3C_Keratin818: BioMAP Diversity Plus: BE3C Assay for Keratin 818 Biomarker Activity (AID 2284282); conditions: primary human bronchial epithelial cells
Method in brief: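 BE3C: human bronchial epithelial primary cells, 24 h exposure, Keratin 8/18 ELISA; DMSO = negative control/baseline; cytotoxicity by parallel SRB stain (0.1% SRB after 10% TCA fixation, 560 nm).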

[15] = read-out: Plasminogen Activator Inhibitor-1 (PAI1), SERPINE1 (gene 5054); assay: BSK_BF4T_PAI1: BioMAP Diversity Plus: BF4T Assay for Plasminogen Activator Inhibitor-1 (PAI1) Biomarker Activity (AID 2284273); conditions: primary human bronchial epithelial cells with fibroblasts
Method in brief: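 Co-culture of human bronchial epithelial cells and dermal fibroblasts exposed to compound for 24 h. PAI-1 measured by ELISA; activity fitted in positive direction versus DMSO. Parallel SRB staining assessed overt cytotoxicity.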

[16] = BSK_BF4T_SRB: Viability Assessment in the BioMAP Diversity Plus: BF4T Assay (AID 2284274); conditions: primary human bronchial epithelial cells with fibroblasts
Method in brief: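 Co-culture of human bronchial epithelial cells and dermal fibroblasts (BioMAP BF4T) exposed 24 h. Total protein by sulforhodamine B staining (0.1% SRB after 10% TCA fixation, 560 nm) in parallel cultures; fitted vs DMSO.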

[17] = read-out: Matrix Metallopeptidase 1 (MMP1), MMP1 (gene 4312); assay: BSK_BF4T_MMP1: BioMAP Diversity Plus: BF4T Assay for Matrix Metallopeptidase 1 (MMP1) Biomarker Activity (AID 2284270); conditions: primary human bronchial epithelial cells with fibroblasts
Method in brief: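 Co-culture of human bronchial epithelial cells and dermal fibroblasts; MMP-1 levels measured by ELISA 24 hours after chemical dosing, relative to DMSO. Cytotoxicity checked in parallel cultures by SRB total-protein staining.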

[18] = BSK_MyoF_SRB: Viability Assessment in the BioMAP Diversity Plus: MyoF Assay (AID 2284267); conditions: primary human lung fibroblasts;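 also: total protein by SRB absorbance in parallel cultures as cytotoxicity measure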
Method in brief: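 Cytotoxicity in primary human lung fibroblasts is gauged by SRB total-protein staining 24 h after dosing, with DMSO as the negative control.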

Question: Which results are given for `O=C(O)C(F)(F)C(F)(F)C(F)(F)F`?
Answer: outcome [1]: inactive; outcome [2]: inactive; outcome (Decorin, DCN (gene 1634)): inactive; outcome (KRT18 (gene 3875) [3]): inactive; outcome [4]: inactive; outcome [5]: inactive; outcome [6]: inactive; outcome [7]: inactive; outcome [8]: inactive; outcome [9]: inactive; outcome [10]: inactive; outcome [11]: inactive; outcome [12]: inactive; outcome [13]: inactive; outcome (KRT18 (gene 3875) [14]): inactive

Question: For `CC(C)(C)C(=O)CC(=O)C(F)(F)C(F)(F)C(F)(F)F`, which outcome [1] is on record?
Answer: inactive

Question: And the outcome [2]?
Answer: inactive

Question: And the outcome (Decorin, DCN (gene 1634))?
Answer: inactive

Question: What about the outcome (KRT18 (gene 3875) [3]) of the same compound?
Answer: inactive

Question: What about the outcome [4] of the same compound?
Answer: inactive

Question: What about the outcome [6] of the same compound?
Answer: inactive

Question: And the outcome [7]?
Answer: inactive

Question: What about the outcome [15] of the same compound?
Answer: inactive

Question: And the outcome [16]?
Answer: inactive

Question: What about the outcome [8] of the same compound?
Answer: inactive

Question: And the outcome [9]?
Answer: inactive

Question: And the outcome [10]?
Answer: inactive

Question: And the outcome [11]?
Answer: inactive

Question: And the outcome [12]?
Answer: inactive

Question: What about the outcome [13] of the same compound?
Answer: inactive

Question: And the outcome (KRT18 (gene 3875) [14])?
Answer: inactive

Question: What does the source list for `CCCCCCOC(=O)c1ccccc1O`?
Answer: outcome [10]: inactive; outcome [11]: inactive; outcome [12]: inactive; outcome [13]: inactive; outcome (KRT18 (gene 3875) [14]): inactive

Question: What does the source list for `O=C(O)C(F)(F)C(F)(F)C(F)(F)C(F)(F)F`?
Answer: outcome [1]: inactive; outcome [2]: inactive; outcome (Decorin, DCN (gene 1634)): inactive; outcome (KRT18 (gene 3875) [3]): inactive; outcome [4]: inactive; outcome [17]: inactive; outcome [6]: inactive; outcome [7]: inactive; outcome [8]: inactive; outcome [9]: inactive; outcome [10]: inactive; outcome [11]: inactive; outcome [12]: inactive; outcome [13]: inactive; outcome (KRT18 (gene 3875) [14]): inactive

Question: Which outcome (Decorin, DCN (gene 1634)) does the source give for `CO[Si](OC)(c1ccccc1)c1ccccc1` here?
Answer: inactive

Question: What about the AC50 [4] of the same compound?
Answer: 28.9 µM (active)

Question: And the outcome [5]?
Answer: inactive

Question: Which results are given for `CCCCCCC(C)OC(=O)CCCCC(=O)OC(C)CCCCCC` (stereo unspecified)?
Answer: outcome (Decorin, DCN (gene 1634)): inactive; outcome [18]: inactive; outcome [4]: inactive

Question: With `O=P(O)(O)OCCC(F)(F)C(F)(F)C(F)(F)C(F)(F)C(F)(F)C(F)(F)F` as the compound, how does the outcome [1] read?
Answer: inactive

Question: What about the outcome [2] of the same compound?
Answer: inactive

Question: And the outcome (Decorin, DCN (gene 1634))?
Answer: inactive

Question: And the outcome (KRT18 (gene 3875) [3])?
Answer: inactive

Question: What about the outcome [4] of the same compound?
Answer: inactive

Question: What about the outcome [6] of the same compound?
Answer: inactive

Question: What about the outcome [7] of the same compound?
Answer: inactive

Question: What about the outcome [8] of the same compound?
Answer: inactive

Question: What about the outcome [9] of the same compound?
Answer: inactive

Question: And the outcome [10]?
Answer: inactive

Question: And the outcome [11]?
Answer: inactive

Question: What about the outcome [12] of the same compound?
Answer: inactive

Question: What about the outcome [13] of the same compound?
Answer: inactive

Question: What about the outcome (KRT18 (gene 3875) [14]) of the same compound?
Answer: inactive

Question: For `OCC(F)(F)C(F)(F)C(F)(F)C(F)(F)C(F)(F)C(F)F`, which outcome [1] is on record?
Answer: inactive

Question: And the outcome [2]?
Answer: inactive

Question: What about the outcome (Decorin, DCN (gene 1634)) of the same compound?
Answer: inactive

Question: And the outcome (KRT18 (gene 3875) [3])?
Answer: inactive

Question: And the outcome [4]?
Answer: inactive

Question: What about the outcome [6] of the same compound?
Answer: inactive

Question: And the outcome [7]?
Answer: inactive

Question: What about the outcome [16] of the same compound?
Answer: inactive

Question: And the outcome [8]?
Answer: inactive

Question: What about the outcome [9] of the same compound?
Answer: inactive

Question: And the outcome [10]?
Answer: inactive

Question: What about the outcome [11] of the same compound?
Answer: inactive

Question: And the outcome [12]?
Answer: inactive

Question: What about the outcome [13] of the same compound?
Answer: inactive

Question: What about the outcome (KRT18 (gene 3875) [14]) of the same compound?
Answer: inactive
